Laboratory results taken from PubChem BioAssay (EPA / NIEHS).
Results filed as inconclusive are left out. Activity calls are given as the source filed them. The calls were made as follows, unless noted: active = hit-call score of the fitted dose curve at least 0.9, where 1 is the maximum; inactive = score below 0.9.

Key:
[1] = CCTE_Simmons_MITO_basal_resp_rate: CCTE's HepG2 Seahorse XF Respirometric Screening Assay at Basal Respiratory State, Simmons Lab (AID 2284001); settings: actives raise or lower the signal
Procedure, shortened: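 Readout is oxygen consumption rate after test compound injection, measured by Seahorse XF in HepG2 cells. Seven concentrations from 125 nM up to 100 uM final are tested, and activity in either direction is fitted against DMSO.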

[2] = CCTE_Simmons_MITO_inhib_resp_rate: CCTE's HepG2 Seahorse XF Respirometric Screening Assay at Inhibited Respiratory State [full ETC block], Simmons Lab (AID 2284006); settings: actives raise or lower the signal
Procedure, shortened: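 This endpoint is the respiration rate remaining after rotenone/antimycin A block, in HepG2 cells on a Seahorse XF96. Chemicals spanned 125 nM–100 uM final, in three biological replicates. OCR was read every 6 minutes for 72 minutes and compared with DMSO vehicle.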

[3] = CCTE_Harrill_HTTr_Viability_MCF7: CCTE's 6-hour Cell Viability Assessment for the High-Throughput Transcriptomics (HTTr) Platform, in MCF-7 cells cultured in DMEM + 10% fetal bovine serum, Harrill Lab (AID 2284010)
Procedure, shortened: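 Propidium iodide exclusion, imaged by high-content analysis, gauged viability after a six-hour exposure across eight concentrations. Cells were MCF-7 grown in DMEM with 10% fetal bovine serum; fits run in both directions against DMSO.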

[4] = CCTE_Harrill_HTTr_Apoptosis_MCF7: CCTE's 6-hour Apoptosis Assessment for the High-Throughput Transcriptomics (HTTr) Platform, in MCF-7 cells cultured in DMEM + 10% fetal bovine serum, Harrill Lab (AID 2284011)
Procedure, shortened: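 Cells are dosed with test chemicals at eight concentrations and imaged 6 hours later for caspase-3/7 activity using a green fluorogenic detection reagent. Activity is fitted in both directions against DMSO controls.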

[5] = CCTE_Simmons_MITO_viability: CellTiter-Glo Viability Assessment for CCTE's HepG2 Seahorse XF Respirometric Screening Assay [post-hoc], Simmons Lab (AID 2284007; active = hit-call score of the fitted dose curve at least 0.9, where 1 is the maximum)
Procedure, shortened: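 Luciferase-coupled ATP read-out after the Seahorse run: HepG2 cells treated 90 minutes with test chemical, 7-point series of 125 nM–100 uM final, in triplicate biological runs. Vehicle DMSO; dichlone as positive control over 8 concentrations.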

[6] = CCTE_Shafer_MEA_acute_spike_number: CCTE's Neural Acute Assay for Total Number of Spikes, Shafer Lab (AID 2284008);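 as to AC50: curve fitted for decrease in spike count so AC50 reflects inhibitors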
Procedure, shortened: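 Cortical neurons from rat, matured to DIV 13 or 15 on microelectrode arrays, are recorded at 37 C before and during 40-min exposure to 0.03-40 uM compound. Wells need >/= 10 active electrodes.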

[7] = CCTE_Shafer_MEA_acute_firing_rate_mean: CCTE's Neural Acute Assay for Mean Firing Rate, Shafer Lab (AID 2284009);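 also: analyzed for loss of signal so actives lower firing rate relative to DMSO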
Procedure, shortened: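 Spontaneous spiking of primary rat cortical networks, DIV 13/15, 37 C. Compound 0.03-40 uM, n ≥3 wells; 40 min baseline vs 40 min treated. Endpoint fitted in loss-of-signal direction against DMSO.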

[8] = CCTE_Shafer_MEA_acute_burst_number: CCTE's Neural Acute Assay for Single-Electrode Bursts, Shafer Lab (AID 2284013)
Procedure, shortened: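 Burst totals were derived with adaptive spike detection (8x rms threshold) on filtered signals from rat cortical cultures; change relative to pre-treatment baseline after 40-min compound exposure (0.03-40 uM) was fitted in the negative direction against DMSO.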

[9] = CCTE_Shafer_MEA_acute_burst_duration_mean: CCTE's Neural Acute Assay for Mean Burst Duration, Shafer Lab (AID 2284014);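 also: hits are decreases in mean burst duration relative to DMSO controls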
Procedure, shortened: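 Acute exposure of mature rat cortical networks (DIV 13 or 15) grown on microelectrode arrays to 0.03-40 uM compound. Mean burst duration compared with the 40-min pre-dose baseline over a 40-min post-dose recording at 37 C.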

[10] = CCTE_Harrill_HTTr_CellCount_MCF7: CCTE's Cell Proliferation Assessment for the High-Throughput Transcriptomics (HTTr) Platform, Harrill Lab (AID 2284012; active = hit-call score of the fitted dose curve at least 0.9, where 1 is the maximum;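 also: cells exposed to compound for six hours; intended direction is loss of nuclei count meaning fewer cells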)
Procedure, shortened: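 Cell count from high-content imaging of Hoechst-labeled nuclei serves as viability/growth readout. Chemicals were applied to MCF-7 cells in eight concentrations for six hours, with fitting in both directions relative to DMSO.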

[11] = biological target: Nucleoli Translocation, AR (gene 367) (UniProt P10275); test: UPITT_HCI_U2OS_AR_TIF2_Nucleoli_Antagonist: University of Pittsburgh U2OS Androgen Receptor-Transcriptional Intermediary Factor 2 (AR-TIF2) Antagonism High Content Imaging Assay for Nucleoli Translocation (AID 2283997; active = hit-call score of the fitted dose curve at least 0.9, where 1 is the maximum)
Sequence of Nucleoli Translocation, AR (gene 367) (P10275 whole entry, looked up): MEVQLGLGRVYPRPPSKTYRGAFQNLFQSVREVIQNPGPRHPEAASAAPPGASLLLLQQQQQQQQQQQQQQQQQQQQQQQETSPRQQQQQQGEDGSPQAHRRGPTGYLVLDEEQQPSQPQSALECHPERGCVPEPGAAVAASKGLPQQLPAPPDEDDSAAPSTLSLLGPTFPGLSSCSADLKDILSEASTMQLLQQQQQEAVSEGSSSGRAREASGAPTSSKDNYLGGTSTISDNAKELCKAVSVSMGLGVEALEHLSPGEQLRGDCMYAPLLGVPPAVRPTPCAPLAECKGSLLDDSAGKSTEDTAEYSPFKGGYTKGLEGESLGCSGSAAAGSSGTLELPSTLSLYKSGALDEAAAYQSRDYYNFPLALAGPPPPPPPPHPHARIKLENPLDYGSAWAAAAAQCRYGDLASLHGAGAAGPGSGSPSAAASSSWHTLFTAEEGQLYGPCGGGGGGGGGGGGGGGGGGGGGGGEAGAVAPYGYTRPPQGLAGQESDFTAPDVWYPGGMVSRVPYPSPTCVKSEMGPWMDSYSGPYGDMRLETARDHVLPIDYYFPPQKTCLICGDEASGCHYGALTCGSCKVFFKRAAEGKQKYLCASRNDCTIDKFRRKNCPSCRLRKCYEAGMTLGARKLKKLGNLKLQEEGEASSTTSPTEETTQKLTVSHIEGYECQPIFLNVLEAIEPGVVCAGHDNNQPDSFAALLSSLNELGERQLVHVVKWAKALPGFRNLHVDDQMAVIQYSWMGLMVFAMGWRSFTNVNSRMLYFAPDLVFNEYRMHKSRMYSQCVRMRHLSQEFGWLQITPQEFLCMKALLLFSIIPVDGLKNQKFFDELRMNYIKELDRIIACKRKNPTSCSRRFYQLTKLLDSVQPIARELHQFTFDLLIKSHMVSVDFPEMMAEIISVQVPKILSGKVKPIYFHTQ
Procedure, shortened: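 An antagonist-mode imaging screen: engineered U2OS (AR-RFP, TIF2-GFP) exposed to 20 uM compound, 0.2% DMSO. Activity reflects nucleolar red fluorescence change relative to DHT baseline.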

[12] = biological target: Ratio of Nucleoli Translocation and Cytoplasm, AR (gene 367) (UniProt P10275); test: UPITT_HCI_U2OS_AR_TIF2_Nucleoli_Cytoplasm_Ratio_Antagonist: University of Pittsburgh U2OS Androgen Receptor-Transcriptional Intermediary Factor 2 (AR-TIF2) Antagonism High Content Imaging Assay for Ratio of Nucleoli Translocation and Cytoplasm (AID 2283999; active = hit-call score of the fitted dose curve at least 0.9, where 1 is the maximum;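 also: antagonists lower the DHT-driven ratio of nucleolar to cytoplasmic red signal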)
Sequence of Ratio of Nucleoli Translocation and Cytoplasm, AR (gene 367) (P10275 whole entry, looked up): as above
Procedure, shortened: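 High-content imaging of red fluorescence ratio, nucleoli versus cytoplasm, in U2OS expressing AR-RFP and TIF2-GFP, fitted relative to DHT. Compounds tested once at 20 uM final, then 0.195 to 50 uM final in serial dilution.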

[13] = biological target: Ratio of Nucleoli Translocation and Cytoplasm, AR (gene 367) (UniProt P10275); test: UPITT_HCI_U2OS_AR_TIF2_Nucleoli_Cytoplasm_Ratio_Agonist: University of Pittsburgh U2OS Androgen Receptor-Transcriptional Intermediary Factor 2 (AR-TIF2) Agonism High Content Imaging Assay for Ratio of Nucleoli Translocation and Cytoplasm (AID 2284000; active = hit-call score of the fitted dose curve at least 0.9, where 1 is the maximum;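 also: hits raise the red nucleolar to cytoplasm ratio above vehicle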)
Procedure, shortened: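 Primary screen at 20 uM final (0.2% DMSO), then triplicate confirmation and dose-response from 0.195 to 50 uM final (0.5% DMSO). Cells: U2OS with AR-RFP and TIF2-GFP. Endpoint is the nucleoli/cytoplasm red-fluorescence ratio, gain-of-signal vs DMSO.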

DIO1 (gene 1733) = test: CCTE_GLTED_hDIO1: CCTE's human Deiodinase 1 (DIO1) Inhibition Assay, Great Lakes Toxicology and Ecology Division (GLTED) Lab (AID 2283987; active = hit-call score of the fitted dose curve at least 0.9, where 1 is the maximum;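 also: isolated human DIO1 enzyme in a cell-free setup rather than cells; enzyme activity read as free iodide liberated from substrate via Sandell-Kolthoff colorimetry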)
Procedure, shortened: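 Cell-free hDIO1 assay, triplicate plates. Absorbance of the Sandell-Kolthoff reaction reports enzyme-liberated iodide; iodinated chemicals or nitrite, iron and thiocyanate may interfere.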

[14] = CCTE_Harrill_HTTr_Apoptosis_DMEM_6hr: (Pilot) CCTE's 6-hour Apoptosis Assessment for the High-Throughput Transcriptomics (HTTr) Platform, in MCF-7 cells cultured in DMEM + 10% fetal bovine serum, Harrill Lab (AID 2283981)
Procedure, shortened: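 MCF-7 cells grown in DMEM + 10% FBS were exposed for 6 hours to an eight-point dilution series. CellEvent Caspase 3/7 Green signal was imaged; activity fitted bidirectionally against DMSO.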

[15] = CCTE_Harrill_HTTr_Apoptosis_DMEM_12hr: (Pilot) CCTE's 12-hour Apoptosis Assessment for the High-Throughput Transcriptomics (HTTr) Platform, in MCF-7 cells cultured in DMEM + 10% fetal bovine serum, Harrill Lab (AID 2283982)
Procedure, shortened: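 Caspase-3/7 activity was measured by high-content imaging (CellEvent Caspase 3/7 Green) after a 12-hour exposure of MCF-7 cells grown in DMEM with 10% FBS. Eight-point concentration series, fitted bidirectionally against vehicle.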

[16] = CCTE_Harrill_HTTr_Apoptosis_DMEM_24hr: (Pilot) CCTE's 24-hour Apoptosis Assessment for the High-Throughput Transcriptomics (HTTr) Platform, in MCF-7 cells cultured in DMEM + 10% fetal bovine serum, Harrill Lab (AID 2283983)
Procedure, shortened: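 Caspase-3/7 activity read by high-content imaging (CellEvent Green reagent) 24 h after dosing. MCF-7 cells grown in DMEM with 10% FBS received an eight-point concentration series; fits were bidirectional versus DMSO.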

[17] = CCTE_Harrill_HTTr_Apoptosis_PRF_DMEM_6hr: (Pilot) CCTE's 6-hour Apoptosis Assessment for the High-Throughput Transcriptomics (HTTr) Platform, in MCF-7 cells cultured phenol red-free DMEM + 10% charcoal-stripped fetal bovine serum, Harrill Lab (AID 2283984)
Procedure, shortened: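 Caspase-3/7 activity (CellEvent Green) read by high-content imaging 6 h after dosing, eight concentrations. Cells: MCF-7, phenol red-free DMEM with 10% charcoal-stripped serum. Curves fit both directions against DMSO.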

[18] = CCTE_Harrill_HTTr_Apoptosis_PRF_DMEM_12hr: (Pilot) CCTE's 12-hour Apoptosis Assessment for the High-Throughput Transcriptomics (HTTr) Platform, in MCF-7 cells cultured in phenol red-free DMEM + 10% charcoal-stripped fetal bovine serum, Harrill Lab (AID 2283985)
Procedure, shortened: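 Caspase-3/7 activity by CellEvent Green high content imaging after 12 h compound exposure (eight concentrations) in MCF-7 grown in phenol red-free DMEM plus 10% charcoal-stripped serum; DMSO as baseline.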

[19] = CCTE_Harrill_HTTr_Apoptosis_PRF_DMEM_24hr: (Pilot) CCTE's 24-hour Apoptosis Assessment for the High-Throughput Transcriptomics (HTTr) Platform, in MCF-7 cells cultured in phenol red-free DMEM + 10% charcoal-stripped fetal bovine serum, Harrill Lab (AID 2283986)
Procedure, shortened: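 Eight concentrations tested for 24 h on MCF-7 grown in charcoal-stripped serum, phenol red-free DMEM. High content imaging of CellEvent Caspase 3/7 Green signal gives apoptosis read-out, fitted both ways relative to DMSO.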

Measured: AC50

CCSC(=O)N1CCCCCC1
inactive: [1] | [2] | [3] | [4]

N#Cc1c[nH]cc1-c1cccc2c1OC(F)(F)O2
inactive: [2] | [5] | [3] | [4] | [8] | [9]
active: [1] 77.1 µM | [6] 4.28 µM | [7] 4.27 µM

CCN(CC)c1nc(C)cc(OP(=S)(OC)OC)n1
inactive: [1] | [2] | [5] | [3] | [4] | [10]

COC(=O)N(C(=O)N1CO[C@@]2(C(=O)OC)Cc3cc(Cl)ccc3C2=N1)c1ccc(OC(F)(F)F)cc1
active: [6] 8.32 µM | [7] 8.24 µM
inactive: [11] | [12] | [13] | [3] | [4] | [10] | [8] | [9]

OC(c1ccc(Cl)cc1)(c1ccc(Cl)cc1)C(Cl)(Cl)Cl
inactive: [4] | [10] | [9]
active: DIO1 (gene 1733) 70.4 µM | [6] 1.83 µM | [7] 2.15 µM | [3] 38.6 µM | [8] 2.08 µM

Clc1cccc(C(Cl)(Cl)Cl)n1
inactive: [11] | [13] | [3] | [4] | [10]

COCC(=O)N(c1c(C)cccc1C)C(C)C(=O)OC (stereo unspecified)
inactive: [2] | [6] | [7] | [3] | [4] | [8] | [9]
active: [1] 36.2 µM

COC(=O)c1c(C(F)F)nc(C(F)(F)F)c(C2=NCCS2)c1CC(C)C
inactive: [11] | [13] | [3] | [4] | [10]

COc1ccc(-c2ccccc2)cc1NNC(=O)OC(C)C
inactive: [11] | [12] | [13] | [1] | [2] | [3] | [4]

Cc1cnc(C2=NC(C)(C(C)C)C(=O)N2)c(C(=O)O)c1 (stereo unspecified)
inactive: [11] | [13] | [3] | [4] | [10]

COP(=S)(OC)SCn1nnc2ccccc2c1=O
inactive: [12] | [6] | [7] | [3] | [4] | [10] | [8] | [9]
active: DIO1 (gene 1733) 47.3 µM | [11] 31.4 µM

C=CCOC(=O)C(C)(C)OC(=O)c1cc(-n2c(=O)cc(C(F)(F)F)n(C)c2=O)ccc1Cl
inactive: [14] | [15] | [16] | [17] | [18] | [19] | [3] | [4] | [10]

CC(C)=CC1C(C(=O)OCc2coc(Cc3ccccc3)c2)C1(C)C (stereo unspecified)
inactive: [1] | [2] | [6] | [7] | [3] | [4] | [8] | [9]

CCOc1cc(C(C)(C)C)ccc1C1COC(c2c(F)cccc2F)=N1 (stereo unspecified)
active: [6] 3.32 µM | [7] 3.32 µM | [8] 3.12 µM
inactive: [11] | [3] | [4] | [9]
